The values that follow come from PubChem BioAssay AID1851 (National Center for Advancing Translational Sciences (NCATS), 2009).

Molecules are shown by their SMILES. “And” between values parts separate entries of the source, which are not always exact repeats. Equal entries are not always repeated. Out of some 16,000 compounds screened, about 5,700 (36%) were called active. Another 24% or so got no clear call; they are omitted. This is one part of the list. Unmarked numbers belong to inactive results. Calls follow the shape of the dose curve; as a rule, active = well fitted curve in the direction sought with a large enough effect; inconclusive = small, poorly fitted or top-dose-only effect, or effect the other way; inactive = no such curve, though single readings can be large or run the other way.
% is scaled to controls: 0 for no effect and ±100 for the full control effect.

Sequence of Cytochrome P450 1A2 (Homo sapiens) (P05177 whole entry, looked up): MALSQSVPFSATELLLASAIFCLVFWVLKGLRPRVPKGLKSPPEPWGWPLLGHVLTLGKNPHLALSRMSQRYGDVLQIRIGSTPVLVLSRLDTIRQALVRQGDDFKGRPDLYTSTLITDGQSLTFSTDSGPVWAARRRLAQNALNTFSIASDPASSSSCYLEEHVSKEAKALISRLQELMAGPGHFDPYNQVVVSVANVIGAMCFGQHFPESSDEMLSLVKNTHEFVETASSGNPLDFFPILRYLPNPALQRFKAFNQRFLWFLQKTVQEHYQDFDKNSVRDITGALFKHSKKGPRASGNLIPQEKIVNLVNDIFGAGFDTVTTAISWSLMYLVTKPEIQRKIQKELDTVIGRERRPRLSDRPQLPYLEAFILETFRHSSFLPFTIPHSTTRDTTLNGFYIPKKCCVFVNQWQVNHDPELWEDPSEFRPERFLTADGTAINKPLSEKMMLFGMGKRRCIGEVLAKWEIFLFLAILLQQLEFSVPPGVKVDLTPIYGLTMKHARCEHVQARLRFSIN

The test has as its target Cytochrome P450 1A2 (Homo sapiens) (UniProt P05177). Nature of the test: Cytochrome panel assay with activity outcomes. Particulars: recombinant CYP, pro-luciferin dealkylation, luminescence, p450-cyp1a2; series mostly up to 57.1 µM; activity, negative = inhibition: at the top concentration.
Consider `COc1cc2c(cc1OC)[C@@]13CCN4CC5=CCO[C@H](CC(=O)O)[C@@H]([C@H]1N2)[C@H]5C[C@H]43`, for which the activity, negative = inhibition is -21.3% [at 11.4 µM].
On the same count and under the same terms, then `COc1ccc2c(c1)[C@]13CCCC[C@@H]1[C@H](C2)NCC3`, with 3.59%; and `COc1cc(C(=O)OC2C[C@H]3CC[C@@H](C2)N3C)ccc1O` (stereo partly specified), with -0.206% [at 25.6 µM].
Turning to `Cc1cc(=O)n(-c2ccccc2)n1C`, the “activity, negative = inhibition” value is -12.9% [at 25.6 µM].
On the same count and under the same terms, then `N[C@H](CCCCCP(=O)(O)O)C(=O)O`, with -15.1%; and `CSCC[C@@H](N)P(C)(=O)O`, with -11% [at 11.4 µM].
In the case of `Cn1c(O)c(C(=N)COc2ccccc2)c(=O)n(C)c1=O`, the AC50 is 6.31 µM (active).
In the case of `C[C@@H]1O[C@H](C[N+](C)(C)C)CS1`, the “activity, negative = inhibition” value is 0.254%.
Still for that read-out and setting: then `N[C@@H]1CCc2cc(O)c(O)cc2C1`, with -3.23%.
Turning to `Cn1c[n+](C)cc1C(O)c1ccccc1` (stereo unspecified), the “activity, negative = inhibition” value is 1.79%.
For `O=C(Cc1ccc(Cl)c(Cl)c1)N1CCCC[C@H]1CN1CCCC1`, the “activity, negative = inhibition” value is -16.4%.
The same measure, in the same setting: then `Oc1ccc2c3c1O[C@@H]1c4[nH]c5c(c4C[C@@]4(O)[C@@H](C2)N(CC2CC2)CC[C@]314)C[C@]1(O)[C@@H]2Cc3ccc(O)c4c3[C@@]1(CCN2CC1CC1)[C@H]5O4`, with -5.25%; and `Clc1ccc([C@@H]2C[C@H]3CC[C@@H]2N3)cn1`, with -20.5%.
Still for that read-out and setting: then `O=C(c1ccncc1)N1CCC2(CC1)CN(Cc1ccccc1)C2`, with -16.4%.
Regarding `C[N+](C)(C)[C@H](Cc1c[nH]c(=S)[nH]1)C(=O)O`, the activity, negative = inhibition is -18.9% [at 11.4 µM].
`Cc1cccc(NC(=S)NC2CC3CCCC(C2)N3Cc2cccs2)c1` (stereo unspecified): the “activity, negative = inhibition” value is -15.8%.
The same measure, in the same setting: then `C[C@@H]1OC=C2[C@@H](O)[C@H]3O[C@H]3C(=O)[C@@]23[C@H]1[C@H]1C2=C([C@@H](O)[C@H]4O[C@@H]4C2=O)[C@@H]3O[C@@H]1C`, with 2.27% [at 11.4 µM].
On to `CC(C)[C@@]1(NC(=O)[C@@H]2C[C@H]3c4cccc5[nH]cc(c45)C[C@@H]3N(C)C2)O[C@@]2(O)[C@H]3CCCN3C(=O)[C@H](Cc3ccccc3)N2C1=O`, for which the “activity, negative = inhibition” value is -4.49%.
The same measure, in the same setting: to `c1csc(CN2CC[C@@]3(CCCNC3)C2)n1` belongs -12.5%.
With `Cc1cc(C)cc(NC(=S)NC2CC3CCC(C2)N3Cc2ccco2)c1` (stereo unspecified), the “activity, negative = inhibition” value is -11.6%.
Turning to `Cc1c2ccncc2c(C)c2c1[nH]c1ccccc12`, the half-maximal activity concentration (AC50) was 0.02 µM (active).
As for `Nc1nc(N)c(Cn2ccnc2)c(=O)[nH]1`, the activity, negative = inhibition is -19.7% [at 11.4 µM].
With `C[N+]1(C)[C@@H]2CC[C@H]1CC(OC(=O)c1c[nH]c3ccccc13)C2` (stereo partly specified), the “activity, negative = inhibition” value is -2.58%.
As to `CC(C)(C)c1cc(C=C(C#N)C#N)cc(C(C)(C)C)c1O`, the AC50 is 10 µM (active).
With `C[C@H](Br)C(=O)N[C@H](CO)C(=O)O`, the activity, negative = inhibition was -13.1% [at 11.4 µM].
On the same count and under the same terms, then `NC(N)=NCCN=C(N)N`, with -17.5% [at 11.4 µM].
For `COc1cc2c3cc1Oc1c(O)c(OC)cc4c1[C@@H](Cc1ccc(cc1)Oc1cc(ccc1O)C[C@H]3N(C)CC2)N(C)CC4`, the activity, negative = inhibition was -8.21% [at 11.4 µM].
For `Cc1ccc(NC(=[OH+])c2cc3ccccc3cc2O)c(C)c1.Cc1ccc(NC(=[OH+])c2cc3ccccc3cc2O)c(C)c1.[Ni]`, the AC50 is 0.251 µM (active).
Same read-out and setting: then `COc1ccc(Cl)cc1NC(=O)NCCCl`, with 2.82 µM (active).
Regarding `CCCCn1c(O)c(C(CC)=Nc2ccc(OC)cc2OC)c(=O)[nH]c1=O`, the AC50 is 12.6 µM (active).
With `Cc1ccc(S(=O)(=O)NCC2CCC(C(=O)N3CCC4(CC3)OCCO4)CC2)cc1` (stereo unspecified), the “activity, negative = inhibition” value is -4.19%.
`C[C@]12CC[C@H]3c4ccc(O)cc4CC[C@@H]3[C@H]1CC[C@@H]2OP(=O)(O)O`: the “activity, negative = inhibition” value was -11.2% [at 2.29 µM].
On the same count and under the same terms, to `CC1(C)N=C(N)N=C(N)N1c1cccc(C(=O)Nc2ccc(S(=O)(=O)F)cc2)c1` belongs -15.8% [at 11.4 µM].
For the molecule `C=CCn1c(O)c(C(C)=NCCCN2CCOCC2)c(=O)[nH]c1=O`, the “activity, negative = inhibition” value is -14.8%.
Regarding `Nc1nc2[nH]c(=O)cnc2c(=O)[nH]1`, the “activity, negative = inhibition” value was 2.71%.
For `O=C(O)CSCC(=O)O`, the activity, negative = inhibition is -2.34% [at 11.4 µM].
Same read-out and setting: then `CC[N@+]1(C)CCC[C@@H](OC(=O)C(O)(c2ccccc2)c2ccccc2)C1`, with 2.32% [at 25.6 µM]; and `c1ccc([C@H]2CNCc3ccccc32)cc1`, with -3.66%; and `N[C@@H](Cc1cc(Br)c(O)c(Br)c1)C(=O)O`, with -2.84% [at 11.4 µM].
With `CN1CCc2cc(O)cc3c2[C@H]1Cc1ccc(O)c(O)c1-3`, the AC50 is 12.6 µM (active).
Take `N=C(N)SCc1ccc(Cl)c2ccccc12` (tested in a mixture with another compound): the AC50 is 251 nM (active) and 158 nM (active).
Take `Cc1ncsc1CCCl`: the AC50 is 31.6 µM (active).
Regarding `c1ccc(CCN2CCOCC2)nc1`, the “activity, negative = inhibition” value was -3% [at 2.29 µM].
As to `C[C@@H]1C(=O)O[C@@H]2C[C@]34[C@H]5C[C@@H](C(C)(C)C)[C@@]36[C@@H](OC(=O)[C@@H]6O)O[C@@]4(C(=O)O5)[C@@]12O`, the “activity, negative = inhibition” value was -6.3% [at 25.6 µM].
Still for that read-out and setting: then `Nc1nc(N)c2nc(CNc3ccc(C(=O)N[C@H](CCC(=O)O)C(=O)O)cc3)cnc2n1`, with -19.4%.
For `CC(C)[C@H](CO)Nc1nc(Nc2cccc(Cl)c2)c2ncn(C(C)C)c2n1`, the AC50 is 0.316 µM (active).
The same measure, in the same setting: then `CC(=O)NBr`, with “inactive”.
`C[C@]12CCC3c4ccc(OCC(=O)O)cc4CCC3C1CCC2=O` (stereo partly specified): the activity, negative = inhibition was 0.71% [at 2.29 µM].
In the case of `CC(C)C(=O)Nc1ccc([N+](=O)[O-])c(C(F)(F)F)c1`, the AC50 is 0.316 µM (active).
With `NCCc1c[nH]c2ccccc12`, the AC50 was 3.16 µM (active).
Take `CC(C)c1ccc(C(c2c(O)c3ccccc3oc2=O)c2c(O)c3ccccc3oc2=O)cc1`: the activity, negative = inhibition is -18.8% [at 2.29 µM].
`CC(=O)OC1=CC2=CC[C@H]3[C@H]4CCC(=O)[C@@]4(C)CC(=O)[C@]3(S)[C@]2(C)CC1`: the activity, negative = inhibition was -9.43% [at 2.29 µM].
Still for that read-out and setting: to `N[C@H](Cc1o[nH]c(=O)c1Cl)C(=O)O` belongs -9.1%; to `Cc1nc(-c2ccc(-c3ccc(C(=O)N4CCc5cc6c(cc54)C4(CCN(C)CC4)CO6)cc3)c(C)c2)no1`, 5.55%.
`Cc1ccccc1OCCN=Cc1c(O)n(C)c(=O)n(C)c1=O`: the AC50 was 12.6 µM (active).
Turning to `OC(c1ccccc1)(c1ccccc1)C1CCCN1` (stereo unspecified), the AC50 was 15.8 µM (active).
For the molecule `COc1ccc(NC(=O)NC2CC3CCCC(C2)N3Cc2ccccc2)cc1` (stereo unspecified), the “activity, negative = inhibition” value was 1.27%.
Consider `CCC1(CCSC(=N)N)C(=O)NC(=O)NC1=O`, for which the activity, negative = inhibition was -10.9% [at 2.29 µM].
Take `C(=NC12CN3CN(CN(C3)C1)C2)c1cccs1`: the “activity, negative = inhibition” value is 3.17%.
For `c1ccc(N2CCC3(CCNCC3)CC2)cc1`, the AC50 result was “inactive”.
On the same count and under the same terms, to `C[C@H](Br)C(=O)c1ccc2cc(Br)c3ccccc3c2c1` belongs 0.158 µM (active).
On to `CO[C@@H](C)[C@](O)(C(=O)OCC1=CCN2CC[C@@H](O)[C@H]12)C(C)C`, for which the activity, negative = inhibition was -7.03% [at 25.6 µM].
Same read-out and setting: then `CCc1ccccc1NC(=O)NC1CC2CCC(C1)N2Cc1cccs1` (stereo unspecified), with -17.5%; and `CC(C)c1nccn1Cc1ccc(Cl)cc1Cl`, with -14.7% [at 11.4 µM].
Consider `C[C@@H](Cc1ccc(OCC(=O)O)cc1)NC[C@H](O)c1cccc(Cl)c1`, for which the “activity, negative = inhibition” value is -4.97%.
For the molecule `CCn1cnc2c(Nc3cccc(Cl)c3)nc(N[C@@H]3CCCC[C@H]3N)nc21`, the AC50 is 15.8 µM (active).
The same measure, in the same setting: to `N#Cc1ccc(CN2CCCC3(CCN(C(=O)Oc4ccccc4)CC3)C2)cc1` belongs “inactive”.
`Cn1c(=O)c2[nH]cnc2n(C)c1=O.[CH2-][C@H](Cc1cccc2cc(C(=O)O)c(=O)oc12)OC.[Hg].[OH-]`: the activity, negative = inhibition was -15.3% [at 11.4 µM].
On to `CN(C)c1ccc(NC(=O)CN2C(=O)CN=C(c3ccccc3)c3ccccc32)cc1`, for which the AC50 is 10 µM (active).
Regarding `CN1CC[C@@]2(CCCN(C(=O)c3csnn3)C2)C1`, the “activity, negative = inhibition” value is 7.43%.
As for `CC(O)(CS(=O)(=O)c1cccc(C(F)(F)F)c1)C(=O)Nc1ccc(C(F)(F)F)cc1` (stereo unspecified), the “activity, negative = inhibition” value is -15.7%.
As for `CC(=O)OC1N=C(c2ccccc2)c2cc(Br)ccc2N(C)C1=O` (stereo unspecified), the “activity, negative = inhibition” value was -4.73%.
On the same count and under the same terms, to `C[C@@]12CC[C@@H]3[C@H](CCC4=CC(=O)CC[C@]43C)[C@@H]1CC[C@@H]2C(=O)COS(=O)(=O)c1ccc(Br)cc1` belongs -3.63% [at 11.4 µM].
For `CNC(C)Cc1ccccc1Sc1ccc(O)cc1` (stereo unspecified), the “activity, negative = inhibition” value is -2.13%.
`CC(=NCc1ccco1)c1c(O)n(-c2ccccc2)c(=O)[nH]c1=O`: the AC50 is 22.4 µM (active).
As to `Cc1nccc2c1[nH]c1ccccc12`, the AC50 was 1.26 µM (active) and 631 nM (active).
Regarding `CCC1=C(C[C@H]2NCCc3ccccc32)C[C@@H]2c3cc(OC)c(OC)cc3CCN2C1`, the “activity, negative = inhibition” value was -7.08% [at 11.4 µM].
As for `CCN(CC)c1ncnc2c1ncn2[C@@H]1O[C@@H](COP(=O)(O)OP(=O)(O)C(Br)(Br)P(=O)(O)O)[C@H](O)[C@@H]1O`, the “activity, negative = inhibition” value was 2.91%.
Turning to `CCN1C[C@@]2(COC)[C@H]3[C@@H](OC)[C@H]4C1[C@@]3([C@H](OC)C[C@@H]2O)[C@H]1C[C@@]2(O)[C@@H](OC(=O)c3ccccc3)[C@@H]1[C@@]4(OC(C)=O)[C@H](O)[C@@H]2OC`, the activity, negative = inhibition is -4.7% [at 25.6 µM].
Turning to `NCCCN1CCN(c2ccccc2)CC1`, the activity, negative = inhibition is -15.9% [at 11.4 µM].
For `O=c1[nH]cnc2[nH]cc(CN3CCCCC3)c12`, the activity, negative = inhibition is -11.6% [at 11.4 µM].
As for `c1ccc(CN2CCN(Cc3ccc4c(c3)OCCO4)CC2)cc1`, the “activity, negative = inhibition” value was -22.8%.
As for `Fc1ccc(CCNCc2ccc(Cl)c(Cl)c2)cc1`, the AC50 is 2.24 µM (active).
For `COc1ccc(C[C@@H]2NC[C@H](O)[C@@H]2OC(C)=O)cc1`, the activity, negative = inhibition is 0.14% [at 25.6 µM].
On the same count and under the same terms, then `Cc1ccc(C2CC(=O)C(C=NCCN3CCN(C(=O)Cc4ccccc4)CC3)=C(O)C2)cc1` (stereo unspecified), with 6.67%.
Still for that read-out and setting: then `CC(=O)[C@]1(O)CC[C@@H]2[C@H]3C[C@@H](C)C4=CC(=O)CC[C@@]4(C)[C@H]3[C@@H](O)C[C@]21C`, with -1.99% [at 2.29 µM].
As for `c1csc(CN2CC3(CCNCC3)C2)n1`, the “activity, negative = inhibition” value is 12.5%.
The same measure, in the same setting: to `CCC(=O)O[C@H]1CC[C@H]2[C@@H]3CCC4=CC(=O)CC[C@]4(C)[C@H]3CC[C@]12C` belongs -18% [at 25.6 µM].
Consider `CC(C)C[C@H](NP(=O)(O)O[C@@H]1O[C@@H](C)[C@@H](O)[C@@H](O)[C@H]1O)C(=O)N[C@@H](Cc1c[nH]c2ccccc12)C(=O)O`, for which the “activity, negative = inhibition” value is -1.79%.
Take `Cc1ccc2cc3cc(C(=O)N4CCC5(CC4)OCCO5)oc3nc2c1`: the AC50 was 2.51 µM (active).
`O=C(O)[C@@H](Br)[C@H](Br)C(=O)O`: the activity, negative = inhibition is 5.86% [at 11.4 µM].

One may read the AC50 as the midpoint of the concentration-response curve, whichever way the signal moves.
